The nature of this experiment: enhancers of NK cell killing of ovarian tumor cells, primary screen, imaging, OVCAR3, primary NK cells, calcein-AM imaging (AID 1508625).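 Also: compound given to NK cells 16 h before adding targets at 1.5 to 1 ratio.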 Particulars: OVCAR3 lysis by primary NK cells, at 5 µM; z-score: measured here: robust Z-score, single-point normalisation.

`O=C(COc1ccc(Br)cc1)NCc1ccco1`: the corrected activity, negative = more killing is -0.415% and the z-score was -0.147.

For the molecule `Cc1ccc(-n2nc(C)c(C=Cc3onc(C)c3[N+](=O)[O-])c2C)cc1`, the corrected activity, negative = more killing was -6.18% and the z-score was -1.84.

Consider `CCOC(=O)c1ccc(CN(Cc2ccc(F)cc2)S(=O)(=O)c2cccc(Cl)c2)cc1`, for which the corrected activity, negative = more killing is -6.34% and the z-score is -1.71.

In the case of `Cc1ccc(NC(=O)c2cc(S(=O)(=O)NCCc3ccccc3)ccc2F)cc1F`, the corrected activity, negative = more killing was -5% and the z-score is -1.35.

For `COC(=O)c1conc1-c1ccccc1OC`, the corrected activity, negative = more killing is -3.1% and the z-score is -1.35.

In the case of `CCOC(=O)c1sc(N2C(=O)C(=O)C(=C(O)c3ccccc3)C2c2ccc(C(C)(C)C)cc2)nc1C` (centres undefined), the corrected activity, negative = more killing is -1.11% and the z-score is -0.48.

Consider `O=C(CCCn1c(=S)[nH]c2cc3c(cc2c1=O)OCO3)NC1CC1`, for which the corrected activity, negative = more killing is -7.46% and the z-score is -1.98.

Turning to `COc1cc2c(cc1NC(=O)Nc1cc3oc4ccccc4c3cc1OC)oc1ccccc12`, the corrected activity, negative = more killing was -6.21% and the z-score is -1.85.

For the molecule `O=C(Nc1cc([N+](=O)[O-])ccc1Cl)c1cnc2n(c1=O)CCS2`, the corrected activity, negative = more killing is -1.04% and the z-score is -0.332.

As to `COC(=O)C1C(=O)C2=C(CC1C)NC(C)=C(C(=O)OC1CCCC1)C2c1ccccc1OC(C)C` (centres undefined), the corrected activity, negative = more killing is -2.11% and the z-score is -0.524.

For the molecule `Cc1ccc(OCCNC(=O)C2CCCCC2)cc1`, the corrected activity, negative = more killing is -4.66% and the z-score was -2.59.

Turning to `N#Cc1c(NC(=O)CN2C(=O)C3CC=C(Cl)CC3C2=O)sc2c1CCC2` (centres undefined), the corrected activity, negative = more killing is -0.241% and the z-score is -0.0746.

For the molecule `CC1=NN(C(=O)c2ccc(C(N)=O)cc2)C(O)(C(F)(F)F)C1` (centres undefined), the corrected activity, negative = more killing was -1.91% and the z-score is -0.786.

As for `CCCCN(C)CCn1c(=S)[nH]c2cc3c(cc2c1=O)OCO3`, the corrected activity, negative = more killing is -6.47% and the z-score was -1.71.

Consider `CCC(Oc1ccccc1)C(=O)N1CCC(C(N)=O)CC1` (centres undefined), for which the corrected activity, negative = more killing is -2.95% and the z-score is -1.64.

Consider `CCOC(=O)c1ccc(NC(=O)C2CCN(C(=O)c3cccs3)CC2)cc1`, for which the corrected activity, negative = more killing was -6.67% and the z-score is -2.48.

With `O=C1NC(=S)SC1=Cc1cc(Cl)ccc1O`, the corrected activity, negative = more killing is -4.39% and the z-score is -1.87.

For the molecule `COc1ccc(C=NNC(=O)c2cc(C34CC5CC(CC(C5)C3)C4)[nH]n2)cc1O`, the corrected activity, negative = more killing is 0.0734% and the z-score was 0.0321.

As for `CC(C(=O)NCCC1=CCCCC1)c1ccc([N+](=O)[O-])cc1` (centres undefined), the corrected activity, negative = more killing was -0.521% and the z-score is -0.29.

For `CCOc1cc(C2Nc3ccccc3NC3=C2C(=O)CC(C)(C)C3)ccc1OC(C)=O` (centres undefined), the corrected activity, negative = more killing is 0.693% and the z-score is 0.309.

For the molecule `Cc1cccc(N2C(=O)c3ccc(NC(=O)c4ccc(Br)cc4)cc3C2=O)c1`, the corrected activity, negative = more killing was -3.53% and the z-score was -1.25.

On to `Cc1ccc(NC(=O)CCNC(=O)Cn2cnc3ccccc3c2=O)c(Br)c1`, for which the corrected activity, negative = more killing is -0.469% and the z-score was -0.149.

For the molecule `Cc1ccc([N+](=O)[O-])cc1NS(=O)(=O)c1ccc(Cl)cc1`, the corrected activity, negative = more killing is 4.17% and the z-score is 1.33.

For the molecule `CCN(C(=O)c1cc2cc3ccc(OC)cc3nc2o1)c1cccc(C(F)(F)F)c1`, the corrected activity, negative = more killing was -3.66% and the z-score was -0.898.

As for `C=CCn1c(=S)[nH]c2cc(C(=O)Nc3cccc(C(F)(F)F)c3)ccc2c1=O`, the corrected activity, negative = more killing was -6.01% and the z-score was -1.91.

As to `CN(Cc1ccccc1)Cc1c(O)ccc2c(=O)c(Oc3ccccc3Br)c(C(F)(F)F)oc12`, the corrected activity, negative = more killing is 2.2% and the z-score was 0.682.

For `CC(C(=O)O)N1C(=O)C2C3CCC(C3)C2C1=O` (centres undefined), the corrected activity, negative = more killing is 1.01% and the z-score was 0.359.

`CCOc1ccc2nc(SCC(=O)Nc3ccccc3C(=O)O)sc2c1`: the corrected activity, negative = more killing was -4.64% and the z-score was -1.75.

For the molecule `COc1ccc(NC(=O)NCc2ccncc2)cc1`, the corrected activity, negative = more killing is -2.54% and the z-score was -1.41.

As for `CCOc1cccc(C=NN2CCN(Cc3ccccc3)CC2)c1O`, the corrected activity, negative = more killing is -2.77% and the z-score is -1.21.

Take `Cc1ccc(S(=O)(=O)N2CCCCCC2)cc1C`: the corrected activity, negative = more killing is 1.77% and the z-score was 0.548.

On to `CCCCN(C(=O)c1cnc2n(c1=O)CCS2)c1ccccc1`, for which the corrected activity, negative = more killing was -5.28% and the z-score was -1.68.

Turning to `Cc1noc(C)c1S(=O)(=O)Nc1ccc(C(=O)Nc2cccc(Cl)c2)cc1`, the corrected activity, negative = more killing was -7.43% and the z-score was -1.82.

With `Cc1ccc(C2C(C(=O)c3ccco3)=C(O)C(=O)N2c2nnc(C)s2)cc1` (centres undefined), the corrected activity, negative = more killing is -5.27% and the z-score was -2.29.

As to `COc1ccc(NC(=O)c2sc3cc([N+](=O)[O-])ccc3c2Cl)c(OC)c1`, the corrected activity, negative = more killing was -2.66% and the z-score is -0.942.

In the case of `Cc1cc(Nc2ncnc3sc4c(c23)CCCC4)ccc1Br`, the corrected activity, negative = more killing was -1.91% and the z-score is -1.03.

With `O=C(c1cccc(NS(=O)(=O)Cc2ccccc2)c1)N1CCOCC1`, the corrected activity, negative = more killing was -1.7% and the z-score is -0.945.

On to `COc1ccc(C=c2sc3nc4cc(C)c(C)cc4n3c2=O)cc1Br`, for which the corrected activity, negative = more killing was -0.475% and the z-score was -0.246.

For `O=C(Nc1ccc(Br)cc1)C1CCN(S(=O)(=O)c2cccc3nonc23)CC1`, the corrected activity, negative = more killing was -3.15% and the z-score is -0.893.

On to `CCC(=O)NC(Nc1ccccc1Cl)(C(F)(F)F)C(F)(F)F`, for which the corrected activity, negative = more killing is -0.701% and the z-score is -0.276.

Turning to `Cc1cccc(OCC(=O)N2CCN(S(C)(=O)=O)CC2)c1`, the corrected activity, negative = more killing is -2.23% and the z-score was -0.994.

In the case of `CCOC(=O)c1ccc(NC(=O)CCc2ccccc2)cc1`, the corrected activity, negative = more killing was -3.6% and the z-score was -1.15.

These data come from PubChem BioAssay AID1508625 (Wald Lab, School of Medicine, Case Western Reserve …, 2021).
